Sfp PPTase inh = inhibitors of Bacillus subtilis Sfp phosphopantetheinyl transferase; Potency, µM, without a hit: largest response in the series, negative = inhibition, hits mostly inhibitors; actives 3.5% (n = 310,000); Biochemical Sfp PPTase activity, qHTS;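 note: the enzyme is Sfp with the accession as filed and its product quenches rhodamine fluorescence; 0% = enzyme reaction without inhibitor and -100% = no enzyme wells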
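Fluorescence-quenching assay: 15 nM Sfp-PPTase preincubated 15 min at room temperature with compound, then 5 uM rhodamine-CoA and 12.5 uM BHQ-2-labelled YbbR peptide added. Fluorescence (ex 525/em 598 nm) read at start and after 30 min; difference gives rate.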
12-LOX inh = blocks human arachidonate 12S-lipoxygenase; purified 12hLO, xylenol orange hydroperoxide absorbance; Potency, µM (series often up to 108 µM), without a hit: at the top dose activity change, negative = inhibition, most hits filed as inhibitors; actives 1.1% (n = 580,000); AID 1671190; note: % is set by controls: 0 for no effect and ±100 for the full control effect
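Purified human 12hLO at 150 nM in 25 mM Hepes, 0.01% Triton X-100, pH 7.0, preincubated 15 min at room temperature with compound. Reaction started with 40 uM arachidonic acid, 30 min at room temperature. Hydroperoxide measured by Fe-xylenol orange, 573/405 nm absorbance ratio.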
HP1b binding inh = HP1-beta chromodomain-methylated histone interaction inhibition; AlphaScreen HP1-beta / biotin-H3K9me3 peptide binding; Potency, µM (series often up to 114 µM), for the others: at the highest dose activity change, negative = inhibition, usual class: inhibitors; AID 540317; P83916; actives 0.56% (n = 390,000); note: nearly all actives have a fitted effect of over 70% in size
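AlphaScreen: HP1-beta (50 nM) preformed 30 min with biotin-H3(1-18)K9me3 peptide (50 nM) in PBS pH 7.4, 0.01% Tween-20. Compound added for 30 min at RT, then streptavidin donor/nickel chelate acceptor beads (10 ug/mL) for 30 min.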
JMJD2A Tudor inh = blocks the human JMJD2A Tudor domain. O75164. AlphaScreen JMJD2A-Tudor / H3K4me3 peptide binding. Potency, µM (titrated, usually from 114 µM), without a hit: at the top dose activity change, negative = inhibition, hits mostly inhibitors. actives 4.4% (n = 390,000); note: % is set by controls: 0 for no effect and ±100 for the full control effect; nearly all actives have a fitted effect of over 50% in size
BAZ2B block = BAZ2B (human) inhibition; Potency, µM (titrated, usually from 114 µM), for the others: at the top dose activity change, negative = inhibition, actives largely listed as inhibitors; actives 4.4% (n = 360,000); Q9UIF8; AlphaScreen BAZ2B-H3K14Ac peptide displacement; AID 504333; note: % is set by controls: 0 for no effect and ±100 for the full control effect; nearly all actives have a fitted effect of over 60% in size
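AlphaScreen luminescence quantifies BAZ2B engagement of H3K14Ac peptide; the protein and biotinylated peptide are both at 50 nM final, buffer PBS pH 7.4 with 0.01% Tween-20, all steps at room temperature.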
G9a inh = G9a (human) methyltransferase inhibition; Q96KQ7; G9a H3K9 monomethylation, AlphaScreen, 2 h; Potency, µM (titrated, usually from 102 µM), for inactives: top-dose activity, negative = inhibition, most hits filed as inhibitors; actives 8.8% (n = 350,000); AID 504332; note: % is set by controls: 0 for no effect and ±100 for the full control effect; nearly all actives have a fitted effect of over 75% in size
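Readings reflect AlphaScreen signal from monomethyl-H3K9 antibody detection. HMT at 20 nM; substrate b-H3K9 500 nM; cofactor SAM 20 uM; 2 h RT reaction; compounds tested as titrations in qHTS with 15 min preincubation.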
An asterisk follows results filed as active; i = inactive; u = inconclusive; x = no result given; ! = not confirmed by another sample; [ ] = dose if it differs, or a comment. In the library only some 8.7% were active in any assay of this set; here they are far more common. Calls come from the whole dose curve; as a rule, active = well fitted curve in the direction sought with a large enough effect; inconclusive = small, poorly fitted or top-dose-only effect, or another doubt; inactive = no such curve, though single readings can be large; an effect the other way counts as inactive or inconclusive. Potency is the fitted concentration of half-maximal effect.

SMILES	Sfp PPTase inh	12-LOX inh	HP1b binding inh	JMJD2A Tudor inh	BAZ2B block	G9a inh
CC(=O)N1CC2(CCN(Cc3cccc(C(N)=O)c3)C2)Cc2ccccc21 (centres undefined)	x	4.4%[6.33 µM]	x	x	x	x
CC1(COCC2CC2)COc2ccc(C(=O)N3CCOCC3c3cccc(F)c3)cc2N1 (centres undefined)	x	1.2%[176 µM]	x	x	x	x
C=CC(O)CCCCC (centres undefined)	x	13.1%[176 µM]	x	x	x	x
COc1ccc(/C=C2\CCCC3C2=NN(C(=O)CSc2ncn[nH]2)C3c2ccc(OC)cc2)cc1 (centres undefined)	-14.9%	-3.2%	16.8%	-31.1%	-37.9%	-15.5%[59 µM]
CCc1ccc(NC(=O)c2ccccc2SCC(=O)NCc2ccco2)cc1	x	5.62µM*	x	x	x	x
COc1ccc(/C=C2\SC(=S)N(CCCC(=O)NNC(=O)c3ccccc3O)C2=O)cc1	-20.6%	-27.2%	u	-12.8%[11.4 µM]	50.1µM*	2.2%
O=C(Nc1ccccc1N1CCCC1)c1cccc(-c2cc3ccccc3oc2=O)c1	4.6%	5.7%	-20.6%	u	u	u
Cc1cc(=O)[nH]c(=O)n1Cc1ccccc1	17.5%	0.4%	-13.6%	-15.8%	x	-32.3%
Cc1cc(C)c(C#N)c(SCC(=O)Nc2cccc(S(=O)(=O)N3CCCC3)c2)n1	x	8.4%	41.8%	-8.2%	-2.9%	50.1µM*
CCOC(=O)C1(C)/C(=N/Nc2cccc(Cl)c2)C(=O)C(=O)N1c1ccccc1 (centres undefined)	6.4%	22.4µM*	u	28.2µM*	u	u
COc1ccc(-c2ccc(CCC(=O)O)n2-c2ccccc2O)cc1	79.4µM*	u	15.6%	u	u	u
COc1cc(/C=C2\Oc3cc(O)ccc3C2=O)ccc1O	-3.6%	u	47.8%	4.8%	-0.9%	22.8%[12.7 µM]
Cc1ccc(C(=O)/C=C/c2ccc(-c3ccc(Cl)c(Cl)c3)o2)cc1	x	-80.5%	x	x	x	x
CC(=O)C1C(=O)c2c(cccc2[N+](=O)[O-])C1=Nc1ccc(S(N)(=O)=O)cc1 (centres undefined)	u	u	7.4%	u	u	39.8µM*
Cc1[nH]n(-c2ccccc2)c(=O)c1N=Nc1nccs1	9.7%	-25.3%	-24.6%	u	31.6µM*	14.1µM*
CC1CSc2ccc(S(=O)(=O)NCCc3ccccc3)cc2NC1=O (centres undefined)	x	-1.4%	x	x	x	x
CC(C)OCC(O)CN1CCN(CC(O)COc2ccc3c(c2)OCO3)CC1 (centres undefined)	-4.3%	-11.8%	11.7%	-9.0%	1.2%	-25.8%[59 µM]
Cc1ccc(NC(=O)Nc2cccc3ccccc23)cc1	8.3%	4.4%	24.8%	-5.3%	19.2%	x
COC(=O)c1ccc2[nH]c3c(c2c1)CC(C)CC3 (centres undefined)	-1.5%	-25.1%	-15.3%	u	25.1µM*	x
COc1ccc(C(=O)Nc2ccc(N3CCOCC3)cc2)cc1S(=O)(=O)N1CCCC1	x	-23.6%	8.1%	-15.2%	-4.1%	50.1µM*
CC(=O)NCCC(=O)Nc1cc(S(=O)(=O)N2CCCCC2)ccc1N1CCN(C)CC1	x	2.6%	5.7%	u	10.1%	50.1µM*
Cc1ccccc1Nc1nc2ccccc2s1	7.2%	11.8%	32.6%	-4.0%	2.4%	6.1%[59 µM]
CN(C)S(=O)(=O)c1ccc(NCC2COc3ccccc3O2)c([N+](=O)[O-])c1 (centres undefined)	14.4%	-11.9%	u	25.1µM*	u	u
CCc1cccc2c(C(=O)C(=O)Nc3cccc(Cl)c3)c[nH]c12	x	-2.8%	x	x	x	x
C=CCNC(=O)NC(=O)CN(C)CCOc1ccc(Cl)cc1	x	-27.9%	x	x	x	x
SMILES	Sfp PPTase inh	12-LOX inh	HP1b binding inh	JMJD2A Tudor inh	BAZ2B block	G9a inh
OC(c1ccc(F)cc1)c1nc(-c2csc3ccccc23)cs1 (centres undefined)	x	-25.3%	x	x	x	x
Cc1ccccc1-n1c(C)nnc1SCC(=O)NNC(=O)c1ccccc1	-1.5%	-3.5%	24.7%	-9.7%	-7.7%	5.4%[59 µM]
CCOC(=O)CC1C(=O)NCCN1c1nc2ccc(C)cn2c(=O)c1/C=C1\SC(=S)N(C(C)CC)C1=O (centres undefined)	u	x	x	x	28.2µM*	x
CCCCN(C(=O)CCCSc1nc2ccccc2[nH]1)c1c(N)n(Cc2ccccc2)c(=O)[nH]c1=O	2.3%	i	16.2%	-2.1%	-8.8%	10µM*
CCNS(=O)(=O)c1ccc(OCCNS(C)(=O)=O)cc1	2.5%	-2.6%	20.9%	89.1µM*	22.4%	-7.0%[59 µM]
CCOC(=O)C1=C(Cc2ccc(OC)cc2)C(=O)c2ccccc2C1=O	10µM*	x	17.8µM*	39.8µM*	22.4µM*	2.82µM*
CCCCOc1ccc(C2=NC(c3cccs3)=Nc3ccc(CC)cc3N2)cc1	x	u	-11.6%	u	u	u
Cc1cccc(C)c1NC(=O)CCCSc1nnc(N)s1	1.0%	-1.1%	48.2%	-2.3%	-2.8%	50.1µM*
CCCC(=O)N1Cc2ccccc2CC2(CCN(C)C2)C1 (centres undefined)	x	-0.6%[12.5 µM]	x	x	x	x
CCCCCC(=O)Cc1cc(O)cc2c1C(=O)Oc1cc(O)c(C(=O)O)c(CCCCC)c1O2	8.7%	x	-9.5%	79.4µM*	u	-22.5%[59 µM]
O=C(c1nc2ccc(Cl)cn2c1CN1CCCC1)N1CCc2ccccc2C1	-3.8%	28.7%	9.4%	u	u	79.4µM*
CCCCNC(=O)C1c2ccccc2Oc2ccccc21	1.4%	0.6%	13.3%	-17.5%	-20.5%	u
COc1cccc(OS(=O)(=O)c2ccc3c(c2)CCCC3)c1	x	-1.4%	x	x	x	x
Cc1cccc(NC(=O)c2cc(-c3ccc(C)o3)nc3ccccc23)n1	x	-116.1%	x	x	x	x
Cn1c(=O)c(C(=O)COC(=O)c2cc(C(F)(F)F)nc3c(C(F)(F)F)cccc23)c(N)n(CC2CC2)c1=O	10.6%	-0.5%	x	x	-38.7%	50.1µM*
CC1(C)CC(=O)C(C(C2=C(O)CC(C)(C)CC2=O)c2cccc(O)c2)C(=O)C1 (centres undefined)	22.4µM*	0.0%	43.7%	-11.9%	3.1%	u
O=C(NCC1CC1)c1onc(CSc2nc3ccccc3[nH]2)c1C(=O)NCC1CC1	6.0%	-2.7%	32.2%	-14.3%	u	x

Screens (PubChem)
